Key:
Assay in all cases: DAPPL (digital affinity profiling via proximity ligation, sequencing); 10 mM Tris-HCl pH 7.5, 50 mM NaCl, 1 mM DTT, 4% glycerol, room temperature, 30 min; GST-TFs on glutathione beads, 16-mer random dsDNA library, 0.1% formaldehyde crosslink after washing; high values mean tight binding
Settings in all cases: protein: recombinant; tags: N-terminal GST; dsDNA, one strand shown
FEV = target: T1, FEV (Homo sapiens, UniProt Q99581 1-238)
T1 sequence: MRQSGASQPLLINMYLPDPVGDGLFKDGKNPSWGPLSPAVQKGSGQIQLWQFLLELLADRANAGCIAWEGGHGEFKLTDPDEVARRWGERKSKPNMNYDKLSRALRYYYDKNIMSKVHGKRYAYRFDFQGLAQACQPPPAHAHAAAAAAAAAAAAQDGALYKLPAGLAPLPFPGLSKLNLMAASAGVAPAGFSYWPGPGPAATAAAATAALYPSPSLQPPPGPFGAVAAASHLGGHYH
In short: (§1)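 GST fusions of human transcription factors were expressed in yeast and captured with glutathione beads. Once given DNA barcodes and pooled alongside a tag-only sample, they were incubated for 30 min at room temperature with 200 nmole of a random double-stranded 16-mer DNA library in Tris/NaCl/DTT/glycerol buffer, then washed, crosslinked (0.1% formaldehyde), proximity-ligated, PCR-amplified and sequenced on an Illumina NextSeq500. The binding signal of each hexamer is its read frequency for a factor divided by its frequency for the tag-only sample.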

ETV5 = ETV5 (Homo sapiens, UniProt P41161 1-510)
Sequence of ETV5 (P41161 whole entry): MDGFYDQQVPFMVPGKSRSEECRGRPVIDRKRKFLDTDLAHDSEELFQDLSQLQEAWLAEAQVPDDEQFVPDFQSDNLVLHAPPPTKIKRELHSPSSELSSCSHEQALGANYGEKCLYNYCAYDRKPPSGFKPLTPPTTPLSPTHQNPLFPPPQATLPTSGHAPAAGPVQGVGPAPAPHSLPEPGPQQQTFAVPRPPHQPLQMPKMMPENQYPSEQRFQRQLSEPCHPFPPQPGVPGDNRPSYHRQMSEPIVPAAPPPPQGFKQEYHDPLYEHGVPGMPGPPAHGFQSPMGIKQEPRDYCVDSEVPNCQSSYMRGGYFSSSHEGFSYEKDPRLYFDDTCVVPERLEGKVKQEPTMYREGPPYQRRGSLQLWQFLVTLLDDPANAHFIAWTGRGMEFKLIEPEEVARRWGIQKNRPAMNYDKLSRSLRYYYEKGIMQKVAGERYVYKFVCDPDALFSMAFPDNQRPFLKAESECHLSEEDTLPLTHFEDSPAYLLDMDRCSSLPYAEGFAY
In short: as §1

SPIC = target: T2, SPIC (Homo sapiens, UniProt Q8N5J4 1-248)
T2 sequence: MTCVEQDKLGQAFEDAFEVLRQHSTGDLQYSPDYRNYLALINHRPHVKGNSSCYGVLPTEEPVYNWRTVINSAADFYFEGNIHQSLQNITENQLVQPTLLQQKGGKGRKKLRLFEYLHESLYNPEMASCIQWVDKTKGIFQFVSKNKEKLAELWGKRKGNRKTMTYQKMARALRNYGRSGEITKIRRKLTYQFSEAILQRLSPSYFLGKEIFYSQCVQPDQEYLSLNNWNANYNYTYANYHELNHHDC
In short: as §1

ELF4 = ELF4 (Homo sapiens, UniProt Q99607 1-663)
Sequence of ELF4 (Q99607 whole entry): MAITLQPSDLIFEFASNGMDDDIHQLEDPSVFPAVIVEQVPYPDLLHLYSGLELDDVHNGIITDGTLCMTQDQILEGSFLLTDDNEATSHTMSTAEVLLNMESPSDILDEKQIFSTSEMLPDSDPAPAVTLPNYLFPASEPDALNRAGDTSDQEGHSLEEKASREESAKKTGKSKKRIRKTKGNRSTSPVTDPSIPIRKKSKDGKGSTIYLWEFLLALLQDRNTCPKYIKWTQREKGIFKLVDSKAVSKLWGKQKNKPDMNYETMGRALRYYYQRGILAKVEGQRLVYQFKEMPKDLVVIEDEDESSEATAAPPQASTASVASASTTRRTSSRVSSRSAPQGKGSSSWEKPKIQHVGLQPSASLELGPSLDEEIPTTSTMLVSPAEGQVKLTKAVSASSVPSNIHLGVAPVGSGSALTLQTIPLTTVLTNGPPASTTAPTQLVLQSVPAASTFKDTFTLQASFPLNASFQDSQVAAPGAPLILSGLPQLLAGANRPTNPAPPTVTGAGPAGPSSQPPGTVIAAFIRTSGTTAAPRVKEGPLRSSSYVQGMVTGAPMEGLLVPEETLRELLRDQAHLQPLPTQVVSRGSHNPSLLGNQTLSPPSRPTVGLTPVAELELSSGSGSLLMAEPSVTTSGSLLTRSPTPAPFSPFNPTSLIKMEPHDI
In short: as §1

ELK4 = target: T3, ELK4 (Homo sapiens, UniProt P28324-2 1-405)
T3 sequence: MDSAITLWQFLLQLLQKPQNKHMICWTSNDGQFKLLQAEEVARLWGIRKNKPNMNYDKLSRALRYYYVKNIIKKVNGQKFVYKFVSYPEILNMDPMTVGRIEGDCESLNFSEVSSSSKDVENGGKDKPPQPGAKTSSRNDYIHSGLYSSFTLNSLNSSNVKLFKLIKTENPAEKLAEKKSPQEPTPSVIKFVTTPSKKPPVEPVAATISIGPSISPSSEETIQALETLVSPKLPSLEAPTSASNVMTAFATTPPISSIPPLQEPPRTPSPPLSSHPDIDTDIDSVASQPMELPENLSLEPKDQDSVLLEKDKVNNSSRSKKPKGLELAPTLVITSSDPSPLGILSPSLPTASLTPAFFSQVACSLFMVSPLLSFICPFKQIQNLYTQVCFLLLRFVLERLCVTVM
In short: as §1

ETV2 = target: T4, ETV2 (Homo sapiens, UniProt O00321 1-342)
T4 sequence: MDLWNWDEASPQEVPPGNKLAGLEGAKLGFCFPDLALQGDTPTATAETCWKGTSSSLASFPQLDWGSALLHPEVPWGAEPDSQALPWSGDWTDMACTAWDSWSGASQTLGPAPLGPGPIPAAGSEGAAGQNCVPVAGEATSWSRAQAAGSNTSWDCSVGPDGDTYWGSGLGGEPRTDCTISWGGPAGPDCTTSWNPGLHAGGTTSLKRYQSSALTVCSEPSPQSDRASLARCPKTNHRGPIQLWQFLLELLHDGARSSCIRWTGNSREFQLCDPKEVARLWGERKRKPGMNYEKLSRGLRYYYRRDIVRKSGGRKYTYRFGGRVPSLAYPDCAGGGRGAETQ
In short: as §1

ELF3 = target: T5, ELF3 (Homo sapiens, UniProt P78545 1-371)
T5 sequence: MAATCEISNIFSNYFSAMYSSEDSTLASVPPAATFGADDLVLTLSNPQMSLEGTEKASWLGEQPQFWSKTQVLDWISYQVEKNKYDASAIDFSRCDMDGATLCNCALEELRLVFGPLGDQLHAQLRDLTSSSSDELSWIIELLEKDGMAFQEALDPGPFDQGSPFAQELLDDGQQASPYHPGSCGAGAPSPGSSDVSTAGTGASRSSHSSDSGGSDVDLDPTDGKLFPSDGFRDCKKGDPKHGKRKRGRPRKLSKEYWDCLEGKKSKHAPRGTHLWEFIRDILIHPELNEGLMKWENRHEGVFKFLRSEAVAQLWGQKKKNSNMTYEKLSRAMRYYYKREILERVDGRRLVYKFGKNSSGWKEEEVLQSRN
In short: as §1

ETV1 = ETV1 (Homo sapiens, UniProt P50549 1-477)
Sequence of ETV1 (P50549 whole entry): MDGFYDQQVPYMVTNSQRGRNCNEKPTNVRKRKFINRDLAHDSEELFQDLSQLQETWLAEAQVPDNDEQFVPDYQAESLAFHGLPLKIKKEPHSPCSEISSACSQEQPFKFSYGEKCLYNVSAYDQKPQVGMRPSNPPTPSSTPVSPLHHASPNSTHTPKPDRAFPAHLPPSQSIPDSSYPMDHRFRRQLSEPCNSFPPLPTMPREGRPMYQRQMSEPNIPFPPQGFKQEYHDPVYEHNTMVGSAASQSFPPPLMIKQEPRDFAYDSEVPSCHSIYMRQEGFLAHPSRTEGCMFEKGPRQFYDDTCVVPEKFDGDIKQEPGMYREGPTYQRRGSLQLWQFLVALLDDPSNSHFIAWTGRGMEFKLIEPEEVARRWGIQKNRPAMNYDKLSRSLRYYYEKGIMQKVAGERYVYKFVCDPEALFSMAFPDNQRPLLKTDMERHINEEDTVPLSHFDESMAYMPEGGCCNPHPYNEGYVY
In short: as §1

ERF = target: T6, ERF (Homo sapiens, UniProt P50548 1-548)
T6 sequence: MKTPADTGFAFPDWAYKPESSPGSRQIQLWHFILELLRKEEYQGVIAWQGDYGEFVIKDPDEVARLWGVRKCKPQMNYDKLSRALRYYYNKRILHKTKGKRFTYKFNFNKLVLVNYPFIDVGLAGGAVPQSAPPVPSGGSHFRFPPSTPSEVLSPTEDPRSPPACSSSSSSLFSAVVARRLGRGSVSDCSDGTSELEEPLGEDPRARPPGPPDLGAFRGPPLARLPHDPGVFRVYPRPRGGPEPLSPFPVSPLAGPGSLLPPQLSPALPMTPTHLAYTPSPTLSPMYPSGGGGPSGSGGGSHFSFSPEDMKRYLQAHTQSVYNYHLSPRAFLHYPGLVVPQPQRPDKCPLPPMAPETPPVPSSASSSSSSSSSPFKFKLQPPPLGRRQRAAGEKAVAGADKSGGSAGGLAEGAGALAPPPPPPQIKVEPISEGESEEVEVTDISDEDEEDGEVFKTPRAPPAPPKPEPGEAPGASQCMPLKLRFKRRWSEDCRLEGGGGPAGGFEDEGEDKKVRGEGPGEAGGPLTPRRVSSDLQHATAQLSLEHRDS
In short: as §1

ETV3L = target: T7, ETV3L (Homo sapiens, UniProt Q6ZN32 1-361)
T7 sequence: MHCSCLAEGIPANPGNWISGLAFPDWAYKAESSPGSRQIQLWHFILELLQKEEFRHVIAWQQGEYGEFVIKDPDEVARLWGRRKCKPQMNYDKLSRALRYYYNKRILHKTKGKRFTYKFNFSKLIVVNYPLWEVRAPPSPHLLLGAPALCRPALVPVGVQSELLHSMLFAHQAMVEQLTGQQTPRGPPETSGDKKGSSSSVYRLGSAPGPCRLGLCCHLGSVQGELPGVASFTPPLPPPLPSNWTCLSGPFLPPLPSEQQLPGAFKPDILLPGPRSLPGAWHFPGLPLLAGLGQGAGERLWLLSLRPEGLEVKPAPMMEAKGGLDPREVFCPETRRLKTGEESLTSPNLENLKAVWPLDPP
In short: as §1

ETS2 = target: T8, ETS2 (Homo sapiens, UniProt P15036 1-469)
T8 sequence: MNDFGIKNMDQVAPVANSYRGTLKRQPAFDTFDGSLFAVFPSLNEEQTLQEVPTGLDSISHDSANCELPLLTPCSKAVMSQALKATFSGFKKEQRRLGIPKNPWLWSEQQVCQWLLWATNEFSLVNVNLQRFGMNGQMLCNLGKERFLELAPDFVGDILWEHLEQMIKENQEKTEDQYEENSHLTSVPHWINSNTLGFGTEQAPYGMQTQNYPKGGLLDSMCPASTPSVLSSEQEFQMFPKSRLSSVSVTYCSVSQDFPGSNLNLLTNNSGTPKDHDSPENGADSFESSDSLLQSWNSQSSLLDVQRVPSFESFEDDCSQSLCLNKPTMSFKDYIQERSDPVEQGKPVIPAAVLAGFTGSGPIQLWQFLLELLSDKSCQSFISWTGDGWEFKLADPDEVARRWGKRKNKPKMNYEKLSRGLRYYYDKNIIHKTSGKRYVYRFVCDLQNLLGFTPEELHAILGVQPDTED
In short: as §1

SPDEF = target: T9, SPDEF (Homo sapiens, UniProt O95238 1-335)
T9 sequence: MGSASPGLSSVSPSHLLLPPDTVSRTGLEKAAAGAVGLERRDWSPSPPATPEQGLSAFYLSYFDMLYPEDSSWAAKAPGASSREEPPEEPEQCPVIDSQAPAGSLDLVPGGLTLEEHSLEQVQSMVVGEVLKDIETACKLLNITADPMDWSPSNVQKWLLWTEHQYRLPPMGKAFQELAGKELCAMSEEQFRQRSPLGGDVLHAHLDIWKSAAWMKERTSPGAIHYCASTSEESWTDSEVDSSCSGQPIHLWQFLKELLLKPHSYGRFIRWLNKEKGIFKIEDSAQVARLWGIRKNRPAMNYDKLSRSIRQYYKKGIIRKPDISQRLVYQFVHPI
In short: as §1

ETV7 = target: T10, ETV7 (Homo sapiens, UniProt Q9Y603 1-341)
T10 sequence: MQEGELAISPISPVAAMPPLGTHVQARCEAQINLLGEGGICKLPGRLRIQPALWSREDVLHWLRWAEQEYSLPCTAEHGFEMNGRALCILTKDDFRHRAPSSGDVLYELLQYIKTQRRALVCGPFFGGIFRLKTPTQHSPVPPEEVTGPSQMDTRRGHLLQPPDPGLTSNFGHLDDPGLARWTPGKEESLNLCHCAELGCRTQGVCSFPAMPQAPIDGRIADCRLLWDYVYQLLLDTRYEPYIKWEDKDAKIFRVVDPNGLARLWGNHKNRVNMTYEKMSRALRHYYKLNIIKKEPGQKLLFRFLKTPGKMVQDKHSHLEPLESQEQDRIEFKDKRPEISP
In short: as §1

ELF5 = target: T11, ELF5 (Homo sapiens, UniProt Q9UKW6-2 1-255)
T11 sequence: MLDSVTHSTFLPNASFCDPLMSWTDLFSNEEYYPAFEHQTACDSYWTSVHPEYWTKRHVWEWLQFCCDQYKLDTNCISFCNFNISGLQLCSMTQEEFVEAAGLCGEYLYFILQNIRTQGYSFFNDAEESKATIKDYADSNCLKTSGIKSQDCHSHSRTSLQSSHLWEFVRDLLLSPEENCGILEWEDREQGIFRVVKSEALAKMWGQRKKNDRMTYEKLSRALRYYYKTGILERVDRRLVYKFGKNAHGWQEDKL
In short: as §1

ETV3 = target: T12, ETV3 (Homo sapiens, UniProt P41162-2 1-143)
T12 sequence: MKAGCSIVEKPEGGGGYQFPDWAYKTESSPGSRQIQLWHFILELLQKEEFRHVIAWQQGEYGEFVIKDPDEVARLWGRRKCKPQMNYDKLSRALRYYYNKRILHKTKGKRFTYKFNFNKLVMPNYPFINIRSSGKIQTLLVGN
In short: as §1

ETV6 = ETV6 (Homo sapiens, UniProt P41212 1-452)
Sequence of ETV6 (P41212 whole entry): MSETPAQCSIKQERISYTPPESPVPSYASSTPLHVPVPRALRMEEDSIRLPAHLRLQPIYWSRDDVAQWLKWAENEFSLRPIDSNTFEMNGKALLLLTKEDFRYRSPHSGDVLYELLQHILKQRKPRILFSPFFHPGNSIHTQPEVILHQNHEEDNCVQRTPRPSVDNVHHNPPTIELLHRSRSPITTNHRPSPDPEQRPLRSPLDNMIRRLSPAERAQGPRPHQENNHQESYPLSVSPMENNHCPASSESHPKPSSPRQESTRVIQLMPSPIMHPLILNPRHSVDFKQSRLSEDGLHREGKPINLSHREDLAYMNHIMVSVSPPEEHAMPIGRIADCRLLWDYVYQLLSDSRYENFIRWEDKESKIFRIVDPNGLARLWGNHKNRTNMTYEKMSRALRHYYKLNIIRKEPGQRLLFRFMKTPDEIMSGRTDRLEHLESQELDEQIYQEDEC
In short: as §1

Row | Sequence | binding signal (FEV) | binding signal (ETV5) | binding signal (SPIC) | binding signal (ELF4) | binding signal (ELK4) | binding signal (ETV2) | binding signal (ELF3) | binding signal (ETV1) | binding signal (ERF) | binding signal (ETV3L) | binding signal (ETS2) | binding signal (SPDEF) | binding signal (ETV7) | binding signal (ELF5) | binding signal (ETV3) | binding signal (ETV6)
1 | ACACAT | 1.29 fold enrichment (6-mer frequency, TF over GST control) | 1.19 fold enrichment (6-mer frequency, TF over GST control) | 1.17 fold enrichment (6-mer frequency, TF over GST control) | 1.23 fold enrichment (6-mer frequency, TF over GST control) | 1.33 fold enrichment (6-mer frequency, TF over GST control) | 1.35 fold enrichment (6-mer frequency, TF over GST control) | 1.28 fold enrichment (6-mer frequency, TF over GST control) | 1.23 fold enrichment (6-mer frequency, TF over GST control) | 1.29 fold enrichment (6-mer frequency, TF over GST control) | 1.23 fold enrichment (6-mer frequency, TF over GST control) | 1.27 fold enrichment (6-mer frequency, TF over GST control) | 1.31 fold enrichment (6-mer frequency, TF over GST control) | 1.27 fold enrichment (6-mer frequency, TF over GST control) | 1.23 fold enrichment (6-mer frequency, TF over GST control) | 1.2 fold enrichment (6-mer frequency, TF over GST control) | 1.22 fold enrichment (6-mer frequency, TF over GST control)
2 | AACCGG | 2.35 fold enrichment (6-mer frequency, TF over GST control) | 1.53 fold enrichment (6-mer frequency, TF over GST control) | 1.4 fold enrichment (6-mer frequency, TF over GST control) | 1.31 fold enrichment (6-mer frequency, TF over GST control) | 1.26 fold enrichment (6-mer frequency, TF over GST control) | 1.45 fold enrichment (6-mer frequency, TF over GST control) | 1.36 fold enrichment (6-mer frequency, TF over GST control) | 1.69 fold enrichment (6-mer frequency, TF over GST control) | 1.42 fold enrichment (6-mer frequency, TF over GST control) | 1.43 fold enrichment (6-mer frequency, TF over GST control) | 1.46 fold enrichment (6-mer frequency, TF over GST control) | 1.8 fold enrichment (6-mer frequency, TF over GST control) | 1.36 fold enrichment (6-mer frequency, TF over GST control) | 1.52 fold enrichment (6-mer frequency, TF over GST control) | 1.6 fold enrichment (6-mer frequency, TF over GST control) | 1.5 fold enrichment (6-mer frequency, TF over GST control)

From publication PMC7862700, “An all-to-all approach to the identification of sequence-specific readers for epigenetic DNA modifications on cytosine”
